WRN inhibitor: qHTS for Inhibitors of WRN Helicase; Bifunctional 3'-5' exonuclease/ATP-dependent helicase WRN (Homo sapiens), Q14191; WRN helicase unwinding, fluorescent forked duplex, kinetic; Potency, µM (titrated, usually from 114 µM), inactives show top-dose activity change, negative = inhibition, most hits filed as inhibitors; 360,000 tested, 0.46% active; AID 651768, 2012; note: potency is the fitted concentration of half-maximal effect; % is set by controls: 0 for no effect and ±100 for the full control effect; nearly all actives have a fitted effect of over 55% in size
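Kinetic red-fluorescence monitoring (525/598 nm) tracks WRN helicase activity after 100 nM fluorophore-quencher forked duplex and 2 mM ATP are added to 20 nM enzyme pretreated 15 min at room temperature with compound.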
FEN1 inh: qHTS Assay for the Inhibitors of Human Flap endonuclease 1 (FEN1); Potency, µM (titrated, usually from 114 µM), without a hit: top-dose activity change, negative = inhibition, usual class: inhibitors; P39748; 390,000 tested, 0.35% active; AID 588795, 2011; Recombinant FEN1 flap cleavage, fluorescence, 15 min; note: potency is the fitted concentration of half-maximal effect; % is set by controls: 0 for no effect and ±100 for the full control effect; nearly all actives have a fitted effect of over 65% in size
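FEN1 at 10 nM, compound pretreatment for 15 min (room temperature), 50 nM final substrate to initiate; endpoint reads at 0 and 15 min; DMSO-only plates used as vehicle background.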
PGK inhibitor: qHTS Assay to Find Inhibitors of Phosphoglycerate Kinase | Phosphoglycerate kinase, glycosomal (Trypanosoma brucei brucei), P07378 | PGK/GAPDH coupled, Kinase-Glo luminescence, 60 min | Potency, µM (doses to about 57.5 µM), for inactives: at the top dose activity change, negative = inhibition, actives largely listed as inhibitors | 380,000 tested, 0.043% active | AID 602233, 2012; note: potency is the fitted concentration of half-maximal effect; % is set by controls: 0 for no effect and ±100 for the full control effect; nearly all actives have a fitted effect of over 60% in size
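Luminescent ATP detection (Kinase-Glo Plus) follows a 60-minute room-temperature incubation, with wells lacking PGK as controls. Buffer: 100 mM TEA (pH 7.6), 5 mM MgCl2, 0.01% Tween-20. Coupling enzyme GAPDH (100 nM final) supplies unstable 1,3-BPG in-well.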
PI5P4K alpha inh: qHTS for Inhibitors of phosphatidylinositol 5-phosphate 4-kinase (PI5P4K). PI5P4Kalpha enzyme, ADP-Glo luminescence, 60 min; active compounds read low. max response, %. 330,000 tested, 1.2% active. AID 652105, 2013; active = max response of -50% or lower; inconclusive = between -30% and -50%; inactive = -30% or higher; note: value at the top dose of about 77 µM; % is set by controls: 0 for no effect and ±100 for the full control effect
Target sequence (P48426 whole entry, looked up): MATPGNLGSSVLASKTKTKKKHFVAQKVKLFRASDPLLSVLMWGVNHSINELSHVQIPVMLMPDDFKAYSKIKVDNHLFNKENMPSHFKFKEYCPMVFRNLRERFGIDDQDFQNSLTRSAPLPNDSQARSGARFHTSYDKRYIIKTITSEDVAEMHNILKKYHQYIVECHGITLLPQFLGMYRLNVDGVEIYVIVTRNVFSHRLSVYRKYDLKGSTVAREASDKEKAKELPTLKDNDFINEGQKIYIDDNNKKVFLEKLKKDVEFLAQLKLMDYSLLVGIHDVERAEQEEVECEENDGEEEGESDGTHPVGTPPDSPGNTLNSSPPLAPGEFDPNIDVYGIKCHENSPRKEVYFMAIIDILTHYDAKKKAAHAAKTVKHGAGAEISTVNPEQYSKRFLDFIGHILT
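Luminescence from ADP-Glo served as readout of PI5P4Kalpha activity in a qHTS format. Reaction: enzyme, substrate, compound, ATP at 5 microM final, 60 min at RT.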
Pin1 inhibitor: qHTS Assay to Find Inhibitors of Pin1; Pin1 FP peptide displacement, HiFluor488, 10 min; Potency, µM (doses to about 115 µM), without a hit: at the top dose activity, negative = inhibition, usual class: inhibitors; 390,000 tested, 0.009% active; AID 504891, 2011; active = well fitted inhibition curve with a large enough effect in the polarisation, with a control signal flat, not every such curve was filed as active; inconclusive = small, poorly fitted or top-dose-only effect, or effect the other way, or a change in a side signal; inactive = no such curve, though single readings can be large or run the other way; the % refers to the polarisation; note: potency is the fitted concentration of half-maximal effect; % is set by controls: 0 for no effect and ±100 for the full control effect
Target sequence (Q13526 whole entry, looked up): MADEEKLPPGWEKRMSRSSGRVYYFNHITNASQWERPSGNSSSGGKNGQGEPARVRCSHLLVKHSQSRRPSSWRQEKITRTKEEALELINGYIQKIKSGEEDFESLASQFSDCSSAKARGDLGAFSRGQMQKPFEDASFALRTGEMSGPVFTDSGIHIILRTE
Glioma ERSR ind: qHTS for Inducers of the Endoplasmic Reticulum Stress Response (ERSR) in Human Glioma: qHTS. U87-MG GRP78 promoter luciferase reporter, 16 h. Potency, µM, for the others: top-dose activation, actives largely listed as activators. 420,000 tested, 0.02% active; note: potency is the fitted concentration of half-maximal effect; series mostly up to about 76 µM; % of control where 0% means no effect; nearly all actives have a fitted effect of over 35% in size
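Stably transfected U87-MG human glioma cells carrying a GRP78-based luminescent sensor were seeded at 1000 cells/well, pin-dosed with compounds and incubated 16 h. Luciferase reagent was then added, and end-point luminescence was read after 10 min at room temperature.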
An asterisk follows results filed as active; i = inactive; ? = inconclusive; nt = not tested or not shown; [ ] = dose if it differs, or a comment. Shown are actives, neighbours in structure and some others; about 1.3% of the full set was active somewhere. Unless noted, calls come from the whole dose curve; as a rule, active = well fitted curve in the direction sought with a large enough effect; inconclusive = small, poorly fitted or top-dose-only effect, or another doubt; inactive = no such curve, though single readings can be large; an effect the other way counts as inactive or inconclusive.

SMILES | WRN inhibitor | FEN1 inh | PGK inhibitor | PI5P4K alpha inh | Pin1 inhibitor | Glioma ERSR ind
O=[N+]([O-])c1ccc(Nc2ccccc2)c2nonc12 | -12% | -17% | -7% | -26 | 48% | -6%
Oc1ccc(CNc2cccc(F)c2)c2cccnc12 | nt | nt | nt | nt | 8% | nt
CN(C)CCNC(=O)c1cccc2[nH]c(-c3ccncc3)nc12 | 4%[11.6 µM] | 45µM* | -3% | -3 | -10% | ?
COc1cccc(CN2C(=O)NC(C)(C3CCN(Cc4cccc(O)c4)CC3)C2=O)c1OC (stereo not given) | nt | nt | nt | nt | nt | -3%
O=C(Nc1ccc(S(=O)(=O)Nc2nccs2)cc1)c1ccc(S(=O)(=O)N2CCOCC2)cc1 | 4% | -10% | i | 10 | 2% | -3%
CN(C)C(=O)c1ccc(N=Nc2c(O)c3ccccc3[nH]c2=O)cc1 | 1% | -24% | ? | -76* | 0% | -5%
O=C1c2ccccc2-c2onc3c(N4CCN(CCO)CC4)cc(N4CCN(C(=O)c5ccco5)CC4)c1c23 | 151% | 45µM* | -14% | ? | ? | -19%
COc1ccc(CCNC(=O)COc2ccc([N+](=O)[O-])cc2)cc1 | 13%[57.1 µM] | -1% | 1% | -19 | -2% | -2%
CC(=O)C1=C(C)NC(SCC(=O)c2ccc(F)cc2)=C(C#N)C1CC(C)C (stereo not given) | -20% | -11% | -2% | -57* | 8% | 1%
CC(c1ccccc1)n1c(S(=O)(=O)O)nc2ccccc21 (stereo not given) | -1% | 2% | i | -67* | -5% | 0%
COc1cc(/C=C2/SC(=S)N(Cc3ccccc3)C2=O)ccc1OS(C)(=O)=O | 0% | 7% | 2% | 1 | 5% | 14%
CC(=O)Oc1cc2cccc(OC(C)=O)c(=O)c2c(OC(C)=O)c1OC(C)=O | 8.9µM* | 1.1µM* | ? | -89* | ? | 1%
CC1C2(C)OC(=N)C(C#N)(C(C)O2)C1(C#N)C#N (stereo not given) | 79µM* | -2% | i | -3 | ? | -3%
O=[N+]([O-])c1ccc(Sc2cccc[n+]2[O-])c2nonc12 | 16µM* | 22µM* | ? | -53* | ? | -13%
COc1cc(/C=C2\SC(=O)N(Cc3ccc(F)cc3)C2=O)cc([N+](=O)[O-])c1O | -14%[11.6 µM] | ? | -2% | ? | nt | 1%
CC(C)C(C(=O)O)N1C(=O)/C(=C/C=C/c2ccco2)SC1=S (stereo not given) | 3.5µM* | 18µM* | 8.9µM* | -94* | ? | -3%
COc1ccc(-n2c(C)cc(/C=C/c3nc(O)c([N+](=O)[O-])c(=O)[nH]3)c2C)cc1 | -16%[57.1 µM] | ? | -19% | -52* | -1% | -3%
Cc1cc(C(=O)Nc2ccccc2-c2nc(CNC(=O)c3cc4ccccc4cn3)c(C)o2)c(C)o1 | nt | nt | nt | nt | nt | -2%
O=C(NCC1Cc2cccc(-c3ncccn3)c2O1)C1CCCO1 (stereo not given) | nt | nt | nt | nt | nt | -4%
COc1ccc(OC)c(-c2c3c([nH]c(=S)c2C#N)CCCC3)c1 | -6% | 5% | 10% | -58* | 5% | -4%
Cc1cc(C(=O)CSc2nnc(-c3cccs3)n2Cc2ccccc2)c(C)n1C | 2% | 0% | 11% | 0 | 2% | 2%
O=C1/C(=C\c2ccc(O)cc2)SC(=S)N1Cc1ccccc1 | -12%[11.6 µM] | -13% | -1% | 18 | ? | 0%
O=C(O)CNS(=O)(=O)Cc1ccccc1 | 4% | 1% | -3% | -2 | 2% | -2%
CCOC(=O)C(=C1Nc2ccccc2N1)n1c(-c2ccco2)nc2ccccc21 | -30% | nt | nt | -66* | nt | nt
COc1cc(N)ccc1Nc1c2ccccc2nc2ccccc12 | ? | nt | nt | -55* | nt | -7%
SMILES | WRN inhibitor | FEN1 inh | PGK inhibitor | PI5P4K alpha inh | Pin1 inhibitor | Glioma ERSR ind
C[n+]1ccc(/C=C/c2ccccc2O)c2ccccc21 | -8% | ? | -3% | 1 | -5% | -3%
Cc1ccc(NC(=O)c2cc(N3C(=O)C=CC3=O)ccc2N2CCOCC2)cc1 | 35µM* | -1% | 10% | -63* | 10% | -12%
COC(=O)c1c(OCc2cccnc2)cc(=O)n2c1CCN(C(=O)c1c3c(nn1C)CCCC3)CC2 | nt | nt | nt | nt | nt | 2%
COc1cc2c(NC3CCN(C)CC3)nc(N3CCCN(C)CC3)nc2cc1OCC1CCCCN1 (stereo not given) | nt | 20µM* | nt | nt | nt | -6%
COc1ccc2c(CC(=O)N3CCN(S(=O)(=O)c4cccs4)CC3)coc2c1 | 2% | -12% | 1% | -9 | 12% | -5%
O=C(CCC(=O)c1ccc(Cl)s1)Nc1ncccc1O | -3% | -7% | i | ? | -14% | -2%
COCCCNC(=O)c1cc2c(-c3cccc(OC)c3)nn(C)c2s1 | -3% | 0% | -4% | -1 | -1% | -2%
O=C(CN1Cc2ccccc2OC(c2ccsc2)C1)N1CCC(c2nc3ccccc3[nH]2)CC1 (stereo not given) | nt | nt | nt | nt | nt | 0%
CC(C)Cn1c(-c2ccccc2Cl)nc2ccccc21 | nt | 0% | 0% | nt | 6% | -1%
COc1ccc(N2Cc3ccccc3C2=O)cc1 | -15% | 4% | ? | -2 | 1% | -9%
O=S(=O)(c1ccc(Cl)cc1)N1CCN(S(=O)(=O)c2ccc3c(c2)OCCO3)CC1 | nt | nt | nt | nt | -3% | nt
Cc1ccc(S(=O)(=O)/N=C2/NC(=O)/C(=C\c3cc(Br)cc(Br)c3O)S2)cc1 | 20µM* | 28µM* | ? | -78* | ? | 5%
C[n+]1ccc(/C=C/c2ccc(C=S)cc2)c2ccccc21 | nt | 50µM* | nt | nt | nt | -7%
COc1cc(OC)cc(C(=O)N2CCCC(n3cc(C(=O)NCC(C)C)nn3)C2)c1 (stereo not given) | nt | nt | nt | nt | nt | -1%
COc1ccc(C(=O)NCc2nnc(SC)n2-c2ccccc2C)c(OC)c1OC | nt | nt | nt | nt | nt | -5%
COc1ccc(NC2C[C@H]3CCCC(=O)N4CC[C@@H](C2)[C@@H]34)cc1 (stereo not given in full) | nt | nt | nt | nt | nt | 50µM*
CCCCCCC(=O)N(O)C1CC(=O)N(c2ccc(F)cc2)C1=O (stereo not given) | 28µM* | -5% | -1% | -25 | -1% | -6%
O=C(N/N=C\c1c[nH]c2ccccc12)c1ccc(O)cc1 | 0% | -10% | -12% | -73* | 8% | 9%
